Screening data from PubChem BioAssay.
hgDAF12 agonist: activates the H. glycines DAF-12 receptor ligand-binding domain. HEK293 GAL4-hgDAF12 UAS-luciferase reporter, agonist luminescence; normalized to butyrate control. activation, % at 6.8 µM. 1.8% of 370,000 active;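 active = activation above a cutoff set at the mean of all screened compounds plus 3 SD, cut at about 10% in these data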;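 note: 0% = DMSO wells and 100% = sodium butyrate wells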
ssDAF12 agonist: S. stercoralis DAF-12 activation, primary screen; activation, % at 6.8 µM; 1% of 370,000 active; HEK293 ssDAF-12/GRIP1 lit1-tk-luc reporter, luminescence; % of 3 µM dafachronic acid response; AID 652126;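 active = activation above the mean over all tested compounds plus 3 SD, cut at about 0.9% in these data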;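 note: 0% = DMSO-only wells and 100% = 3 µM delta7-dafachronic acid wells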
DAX1 inh-1: DAX1 (NR0B1) inhibition, primary screen. HEK293T StAR-luciferase reporter, SF-1/DAX-1 repression relief. inhibition, % at 6.8 µM. 1.1% of 370,000 active;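 active = inhibition above the mean over all tested compounds plus 3 SD, cut at about 3.6% in these data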;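 note: 0% = DAX-1 cells with DMSO and 100% = cells lacking DAX-1 with DMSO; higher inhibition means more luminescence from relief of DAX-1 repression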
FXN GAA850 act: activators of GAA850 frataxin (FXN) promoter. activation, % at 6 µM. 0.56% of 360,000 active. HEK293 lucGAA850 FXN promoter luciferase reporter, 24 h; percent of 10 µM SAHA response;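 active = activation above the average of all compounds screened plus 3 SD, cutoff fixed separately per campaign, cut at about 7.5% in these data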;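 note: 0% = DMSO wells and 100% = 10 µM SAHA wells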
hcDAF-12 act: H. contortus DAF-12 activation, primary screen | 1.4% of 370,000 active | HEK293 hcDAF-12 lit1-tk-luc reporter, luminescence; 0% DMSO, 100% Δ7-dafachronic acid | activation, % at 6.8 µM | AID 652067;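 active = activation above the mean of all tested compounds plus 3 SD, cut at about 5.5% in these data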;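 note: 100% = response to 3 µM Δ7-dafachronic acid high control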
DAX1 inh-2: NR0B1 (DAX1) inhibition | P51843 | HEK293 Gal4-DAX1 luciferase reporter, luminescence | inhibition, % at 6.75 µM | 0.99% of 340,000 active;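 active = inhibition above the mean over all tested compounds plus 3 SD, cut at about 4.2% in these data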;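 note: 0% = DAX1-transfected cells with DMSO and 100% = empty-vector control cells with DMSO; inhibition shows as a rise in luminescence from relieved DAX1 repression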
LXRb hcDAF ctr: LXR-beta agonism as hcDAF-12 counter-screen; 3,400 tested, under 10 active; HEK293 Gal4-LXR tk-luc reporter, luminescence, 24 h; normalized: DMSO 0%, positive control 100%; shares compounds with hcDAF-12 act; AID 743027; activation, % at 6.8 µM;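 active = mean percent activation of the reporter above a cutoff set as the average over tested compounds plus their standard deviation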
Target sequence (P55055 whole entry, looked up, the tested form may be a part): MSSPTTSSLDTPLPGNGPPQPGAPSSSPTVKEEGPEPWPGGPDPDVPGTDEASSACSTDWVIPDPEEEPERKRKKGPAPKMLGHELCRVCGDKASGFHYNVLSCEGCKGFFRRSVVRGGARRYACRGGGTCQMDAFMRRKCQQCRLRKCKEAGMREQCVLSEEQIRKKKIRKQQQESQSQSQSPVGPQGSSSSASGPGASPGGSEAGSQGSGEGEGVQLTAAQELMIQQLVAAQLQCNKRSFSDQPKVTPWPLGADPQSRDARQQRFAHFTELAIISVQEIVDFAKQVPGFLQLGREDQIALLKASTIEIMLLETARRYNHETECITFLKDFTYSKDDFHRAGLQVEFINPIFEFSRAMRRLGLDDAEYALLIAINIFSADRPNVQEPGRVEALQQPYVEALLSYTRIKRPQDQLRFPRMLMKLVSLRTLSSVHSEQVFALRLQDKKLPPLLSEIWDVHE
hcDAF12 ag: hcDAF-12 agonism, confirmation assay; AID 743032; activation, % at 6.8 µM; shares compounds with hcDAF-12 act; 61% of 3,400 active; HEK293 hcDAF-12 lit1-tk-luc reporter, luminescence; % of Δ7-dafachronic acid response;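 active = mean activation across triplicate tests above the threshold derived from the earlier primary screen, cut at about 5.5% in these data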;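 note: 0% = DMSO only wells and 100% = 3 µM Δ7-dafachronic acid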
An asterisk follows results filed as active; · = no result shown. The list is not random: actives were taken first. Their share in the collection is about 4.5%.

SMILES	hgDAF12 agonist	ssDAF12 agonist	DAX1 inh-1	FXN GAA850 act	hcDAF-12 act	DAX1 inh-2	LXRb hcDAF ctr	hcDAF12 ag
O=C(CCS(=O)(=O)c1cc2c(cc1Br)CCN2C(=O)C1CC1)N1CCN(c2ccccn2)CC1	4.9	-0.7	-0.7	·	-0.1	·	·	·
Nc1c(Cl)c(Cl)nc(C(=O)N/N=C/c2ccco2)c1Cl	3.0	0.1	0.0	1.3	6.9*	-1.3	-0.3	3.4
Brc1cccc(-c2nc3c4ccccc4ccn3c2Cc2ccccc2)c1	1.3	1.0*	-0.9	·	7.2*	·	-0.1	7.4*
O=C(Nc1ccc2c(c1)OCO2)c1cccs1	11.9*	-0.3	2.7	4.7	6.6*	0.7	0.8	6.1*
CNC(=O)c1cc2c(ccc3ccccc32)o1	3.9	-1.0	0.1	4.5	7.9*	0.0	0.2	1.1
Cc1nn(C(=O)CNC(=O)c2ccccc2)c(C)c1C	-0.8	-1.2	1.6	-0.9	-1.0	0.6	·	·
Cc1ccc(NC(=O)COC(=O)/C=C/c2cccc(Cl)c2)cc1S(=O)(=O)N1CCOCC1	0.4	-0.1	0.2	2.0	8.7*	0.5	-0.3	-0.1
COc1ccc2c(c1)CCCN2C(=O)C1CCCN(S(=O)(=O)c2c(C(C)C)cc(C(C)C)cc2C(C)C)C1 (stereo not given)	-3.0	-1.3	-0.4	·	0.4	·	·	·
CCCCCCCCN1C(=O)[C@H](CC(=O)N2CCCC2)C[C@@]2(C(=O)OCC)CCCC=C12	-1.2	-1.9	-2.5	·	-2.9	·	·	·
CC(=O)NCCC(=O)N1CCc2c([nH]c3ccccc23)C1c1cccc(C)c1 (stereo not given)	9.5	-0.1	0.0	1.3	7.1*	0.6	0.1	7.6*
Cn1nc(-c2ccc(Cl)cc2)c2cc(C(=O)NCCN3CCOCC3)sc21	5.0	0.1	0.6	1.0	7.3*	7.5*	0.1	5.1
COc1ccc(N2C(=O)c3n[nH]c(C)c3C2c2ccc(F)cc2)cc1 (stereo not given)	1.9	-0.7	1.5	·	2.2	·	·	·
Cc1nn(C(=O)c2cc3sccc3[nH]2)c(C)c1C	10.5*	0.5	2.3	7.4	8.1*	2.7	0.6	11.1*
Cc1nc2cc(NC(=O)CCS(=O)(=O)c3ccccc3)ccc2s1	11.5*	-0.3	4.0*	4.8	7.8*	3.7	0.8	3.5
O=C(Nc1ccc2c(c1)OCO2)c1noc2c1CCCCC2	12.2*	0.2	4.4*	1.7	9.0*	0.5	1.3	6.1*
CC(=O)c1ccc(N2Cc3ccccc3C2=NC(=O)c2cccs2)cc1	12.1*	0.1	3.5	4.2	6.6*	0.3	0.3	4.0
Cc1cc(Nc2ccccc2Br)n2nc(C)nc2n1	3.1	-1.5	-1.0	0.2	-0.3	0.5	·	·
CN(C)[C@@H]1CCN(c2ccc3c(c2)O[C@H]2CCN(C2)S3(=O)=O)C1	8.0	0.2	-0.8	·	0.1	·	·	·
CN(C)c1ccc(-c2nnc(-c3ccccc3F)o2)cc1	13.0*	0.9	3.2	3.7	10.2*	0.7	1.5	6.5*
CN(C)c1ccc(N=Nc2ccccc2Br)cc1	12.0*	1.6*	3.0	1.4	20.1*	0.2	1.7	18.9*
O=C(Nc1ccc2c(c1)OCO2)OC1CCC12CCC(c1ccccc1)CC2 (stereo not given)	6.4	-1.1	0.5	·	3.0	·	·	·
COc1ccc(CC(/C=C/c2ccc(F)cc2)c2ccccc2)cc1 (stereo not given)	-1.5	-1.1	-0.6	·	-2.1	·	·	·
CN1C(=O)c2cc(NC(=O)c3ccccc3)ccc2OC[C@H]2O[C@@H](CC(=O)NCC3CC3)CC[C@@H]21	0.1	-0.8	0.3	·	0.0	·	·	·
CC1(N=Cc2cc(Cl)ccc2O)COP(=O)(NC2CCCC2)OC1 (stereo not given)	0.7	-0.8	-0.3	1.9	0.7	0.7	·	·
O=C(NN=Cc1ccc2c(c1)OCO2)c1ccncc1	-1.2	-0.7	0.6	0.4	0.3	0.8	·	·
SMILES	hgDAF12 agonist	ssDAF12 agonist	DAX1 inh-1	FXN GAA850 act	hcDAF-12 act	DAX1 inh-2	LXRb hcDAF ctr	hcDAF12 ag
COc1ccc(Nc2nc(N)nc(CSC(=S)N3CCN(c4ccccc4)CC3)n2)cc1	-0.6	-2.2	-0.5	3.3	-3.4	-0.9	·	·
CCN(CC)C(=O)CC[C@H]1CC[C@]2(CCCN(Cc3cccc4ccccc34)C2)O1	-1.4	-0.9	0.3	·	-1.4	·	·	·
COc1ccc([C@H]2N[C@]3(CCCN(Cc4cccn4C)C3=O)[C@H]3C(=O)N(Cc4ccccc4)C(=O)[C@@H]23)cc1	-1.5	-0.9	-0.3	-2.5	-0.2	2.7	·	·
COc1ccc(-c2c(-c3cc(OC)cc(OC)c3)n(C)c3ccc(-c4cc(F)cc(OC)c4)cc23)cc1	-0.1	-1.4	0.1	2.1	-0.5	-0.2	·	·
COCc1cc(N2CCN(C(=O)OC(C)(C)C)C[C@@H]2C)ccc1Br	-1.3	-0.7	-1.1	·	-2.4	·	·	·
CC(C)(C)OC(=O)NCCc1nc(NC(=O)OCc2ccccc2)sc1C(=O)O	1.5	-1.1	0.1	·	-0.4	·	·	·
CC(C)C[C@@H]1COc2cc(F)ccc2S(=O)(=O)N1	-2.2	-0.3	-2.0	·	0.1	·	·	·
COC(=O)C1=C(Nc2ccccc2NC(=O)c2ccccc2C(=O)O)CSC1	9.0	1.7*	2.9	4.0	7.5*	2.7	0.0	3.7
COc1ccc(C)cc1NC(=O)n1ncc2cc(Cl)ccc21	4.0	0.8	0.0	-0.6	7.4*	-0.3	0.0	2.8
c1ccc(-c2nc3c4ccccc4ccn3c2CN2CCOCC2)cc1	10.3	0.6	0.8	5.6	8.3*	4.0	0.1	6.7*
CCCCN(CC)CCNC(=O)c1cc2c(-c3ccc(Cl)cc3)nn(C)c2s1	6.1	1.3*	2.3	0.8	10.3*	1.9	-0.2	10.8*
N/C(=N\OC(=O)c1cccc2ccccc12)c1ccc(Br)cc1	-1.5	2.2*	0.2	-0.7	8.9*	-1.7	-0.2	4.0
C/C(=N\Nc1nc2ccccc2s1)c1cccs1	12.3*	1.4*	3.4	2.4	18.1*	1.0	1.9	23.0*
N/C(=N\OC(=O)c1cccc2ccccc12)c1ccncc1	3.7	2.3*	-0.1	2.3	7.5*	3.0	0.2	4.2
